We go through seven compounds from PubChem BioAssay (NCI).

This is part of a sample that, as a whole, favours compounds with a hit. Of some 83,000 tested, about 20% had one in any assay.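 Negative percent growth values reflect cell death: -40 means 40% of the cells present at the start died, and -100 means all died.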 Values without a mark were called inactive. Activity calls are given as the source filed them. The calls were made as follows: active = growth percent below 10; inactive = the rest.

Experiment in all cases: NCI-60 one-dose screen, 48 h (100 = growth as untreated, 0 = no growth, -100 = all killed)
The test system of one experiment is HCT-15 colon. Particulars: 10 µM unless noted.
The next experiment concerns HT29 colon. The note with it: 10 µM unless noted.
The next experiment deals with SNB-75 CNS. The note with it: 10 µM unless noted.
A further experiment concerns SNB-19 CNS. The note with it: 10 µM unless noted.
The next experiment concerns U251 CNS. The note with it: 10 µM unless noted.
The subject of the next experiment is PC-3 prostate. The note with it: 10 µM unless noted.
The test system of the next experiment is SK-MEL-5 melanoma. Particulars: 10 µM unless noted.
In the next experiment the test system is UACC-62 melanoma. Particulars: 10 µM unless noted.
The test system of a further experiment is LOX IMVI melanoma. Particulars: 10 µM.
Another experiment deals with SK-MEL-28 melanoma. The note with it: 10 µM unless noted.
For the next experiment, the system named is SK-MEL-2 melanoma. The note with it: 10 µM unless noted.
A further experiment relates to EKVX NSCLC. The note with it: 10 µM unless noted.
The next experiment concerns SN12C renal. The note with it: 10 µM unless noted.
Another experiment deals with UO-31 renal. Particulars: 10 µM unless noted.
A further experiment relates to TK-10 renal. Particulars: 10 µM unless noted.
The subject of the next experiment is ACHN renal. Particulars: 10 µM unless noted.
For another experiment, the system named is CAKI-1 renal. Particulars: 10 µM unless noted.
The next experiment relates to A498 renal. The note with it: 10 µM unless noted.
The next experiment deals with CCRF-CEM leukemia. The note with it: 10 µM unless noted.
For the next experiment, the system named is MOLT-4 leukemia. The note with it: 10 µM unless noted.

As for `COc1ccc2c(c1)c(-c1cc(N)n3nc(-c4cn(C)c5ccccc45)cc3n1)cn2C`, the growth with HCT-15 colon was -80.1% (active); in the experiment on HT29 colon it was -64.6% (active); in the experiment on SNB-75 CNS, -66.3% (active); in the experiment with SNB-19 CNS, 4.07% (active); in the experiment on U251 CNS, -80% (active); in the experiment with PC-3 prostate it was -20.5% (active). For the same compound, the growth in the experiment with SK-MEL-5 melanoma was -58.3% (active); with UACC-62 melanoma, -58.4% (active); in the experiment on LOX IMVI melanoma, -87.1% (active); with SK-MEL-28 melanoma it was -92.2% (active); in the experiment on SK-MEL-2 melanoma, -92.4% (active); in the experiment with EKVX NSCLC, -63.1% (active). The growth with SN12C renal is -59.6% (active); in the experiment on UO-31 renal it was -88.3% (active); with TK-10 renal it was -79% (active); in the experiment with ACHN renal it was -98.7% (active); with CAKI-1 renal, -77.4% (active); in the experiment with A498 renal it was -20.3% (active). Further, the growth is -24.3% (active) with CCRF-CEM leukemia and 0.804% (active) in the experiment with MOLT-4 leukemia.
Turning to `CN(C)c1nc(NCCNS(=O)(=O)c2ccc(C(=O)/C=C/c3ccc(C(F)(F)F)cc3)cc2)nc(Nc2ccc(F)cc2)n1`, the growth in the experiment on HCT-15 colon was -92.5% (active); with HT29 colon it was -94% (active); in the experiment with SNB-75 CNS it was 54.6%; in the experiment on SNB-19 CNS, 25.2%; in the experiment on U251 CNS, -99.2% (active); in the experiment with PC-3 prostate, -33.5% (active). In addition, the growth in the experiment on SK-MEL-5 melanoma is 16.2%; with UACC-62 melanoma it was -5.71% (active); in the experiment with LOX IMVI melanoma, -100% (active); in the experiment with SK-MEL-28 melanoma, -80% (active); in the experiment on SK-MEL-2 melanoma, -7.74% (active); with EKVX NSCLC, 13.6%. Further, the growth in the experiment on SN12C renal was -99.1% (active); with UO-31 renal, 25.5%; in the experiment with TK-10 renal it was 26.2%; in the experiment with ACHN renal, 1.99% (active); in the experiment with CAKI-1 renal it was 4.56% (active); in the experiment on A498 renal it was 49.6%. The growth with CCRF-CEM leukemia is 10.1%; in the experiment on MOLT-4 leukemia, 0.0408% (active).
With `COc1ccc(/C=C/c2n(Cc3ccc4ccccc4c3)c3ccccc3[n+]2Cc2ccc3ccccc3c2)cc1`, the growth in the experiment with HCT-15 colon is -76.9% (active); with HT29 colon, -97.1% (active); in the experiment with SNB-75 CNS, -95.7% (active); with SNB-19 CNS, -94.6% (active); in the experiment on U251 CNS it was -94.3% (active); in the experiment on PC-3 prostate, -25.1% (active). Besides, the growth was -97.6% (active) in the experiment with SK-MEL-5 melanoma; -90.5% (active) in the experiment on UACC-62 melanoma; -80.4% (active) with LOX IMVI melanoma; -89% (active) in the experiment on SK-MEL-28 melanoma; -93.7% (active) in the experiment with SK-MEL-2 melanoma; -82.7% (active) in the experiment with EKVX NSCLC. Besides, the growth is -88.8% (active) in the experiment on SN12C renal; -93% (active) in the experiment on UO-31 renal; -93.7% (active) in the experiment on TK-10 renal; -100% (active) in the experiment with ACHN renal; -100% (active) with CAKI-1 renal; -79.8% (active) in the experiment with A498 renal. In addition, the growth in the experiment with MOLT-4 leukemia was -2.71% (active).
As for `Cc1ccc(NC(=O)CN2CCN(c3ncnc4c3cnn4-c3ccccc3)CC2)cc1`, the growth is 50.3% in the experiment with HCT-15 colon; 93.8% in the experiment on HT29 colon; 103% with SNB-75 CNS; 85.9% in the experiment on SNB-19 CNS; 86.5% in the experiment with U251 CNS; 65.5% with PC-3 prostate. For the same compound, the growth is 77.6% with SK-MEL-5 melanoma; 69.3% with UACC-62 melanoma; 23.3% in the experiment on LOX IMVI melanoma; 86.5% with SK-MEL-28 melanoma; 87.8% with SK-MEL-2 melanoma; 81% in the experiment with EKVX NSCLC. The growth is 74.6% with SN12C renal; 63% in the experiment with UO-31 renal; 152% in the experiment with TK-10 renal; -32.7% (active) with ACHN renal; 77.8% in the experiment with CAKI-1 renal; 104% in the experiment with A498 renal. The growth in the experiment on CCRF-CEM leukemia was 78.4%; with MOLT-4 leukemia it was 68.1%.
In the case of `CC(C)C(C(=O)O)n1c(O)c(/C=C2/C=c3cc4c(cc3=NC2=O)OCO4)sc1=S` (centres undefined), the growth was 101% with HCT-15 colon; 119% in the experiment with HT29 colon; 101% in the experiment with SNB-75 CNS; 94.4% in the experiment on SNB-19 CNS; 106% with U251 CNS; 106% in the experiment with PC-3 prostate. For the same compound, the growth is 103% with SK-MEL-5 melanoma; 89.2% in the experiment on UACC-62 melanoma; 94% with LOX IMVI melanoma; 110% in the experiment with SK-MEL-28 melanoma; 104% in the experiment on SK-MEL-2 melanoma; 99.3% in the experiment with EKVX NSCLC. Moreover, the growth in the experiment with SN12C renal is 96.6%; in the experiment on UO-31 renal, 78.2%; in the experiment on TK-10 renal, 89.8%; in the experiment on ACHN renal, 111%; with CAKI-1 renal, 93%; in the experiment with A498 renal, 102%. The growth was 106% in the experiment on CCRF-CEM leukemia and 104% in the experiment with MOLT-4 leukemia.
In the case of `Cn1cc(-c2nc(N)nnc2-c2c[nH]c3ccc(Br)cc23)c2cc(Br)cnc21`, the growth in the experiment with HCT-15 colon is 3.67% (active); in the experiment on HT29 colon, -31.5% (active); in the experiment with SNB-75 CNS, -0.672% (active); in the experiment on SNB-19 CNS it was 33.9%; with U251 CNS, 8.22% (active); with PC-3 prostate, 3.39% (active). The growth was -63.5% (active) in the experiment with SK-MEL-5 melanoma; 8.26% (active) in the experiment on UACC-62 melanoma; 17.3% in the experiment with LOX IMVI melanoma; 27.1% in the experiment with SK-MEL-28 melanoma; 13.1% with SK-MEL-2 melanoma; 30.4% with EKVX NSCLC. Besides, the growth is 11.3% in the experiment on SN12C renal; 10.4% in the experiment with UO-31 renal; 47.4% in the experiment with TK-10 renal; 6.39% (active) with ACHN renal; -8.15% (active) in the experiment with CAKI-1 renal; -14.3% (active) with A498 renal. Also, the growth is 0.493% (active) in the experiment with CCRF-CEM leukemia and -2.69% (active) with MOLT-4 leukemia.
In the case of `O=C(CCN1C(=O)/C(=C/c2ccc(F)cc2)SC1=S)N1CCOCC1`, the growth with HCT-15 colon was 55.3%; in the experiment on HT29 colon, 78.7%; in the experiment on SNB-75 CNS, 98.3%; with SNB-19 CNS, 87.6%; with U251 CNS, 89.1%; in the experiment with PC-3 prostate it was 106%. The growth with SK-MEL-5 melanoma was 83.2%; with UACC-62 melanoma, 47.6%; in the experiment on LOX IMVI melanoma, 40.2%; in the experiment with SK-MEL-28 melanoma it was 72.9%; in the experiment on SK-MEL-2 melanoma, 65.9%; in the experiment on EKVX NSCLC, 87.2%. For the same compound, the growth with SN12C renal is 53%; with UO-31 renal, 51.1%; in the experiment with TK-10 renal, 85.6%; in the experiment on ACHN renal it was 63.6%; with CAKI-1 renal, 88.4%; in the experiment with A498 renal it was 72.5%. Besides, the growth in the experiment on CCRF-CEM leukemia was 66.6%; in the experiment on MOLT-4 leukemia, 84%.
